Source: PubChem BioAssay AID1845224 (National Center for Advancing Translational Sciences (NCATS), 2023)
Results filed as inconclusive are left out. A number with no mark means an inactive call. Calls of active or inactive are those of the source. The call rests on the fitted dose curve; in most records, active means well fitted curve in the direction sought with a large enough effect; inconclusive means small, poorly fitted or top-dose-only effect, or another doubt; inactive means no such curve, though single readings can be large or run the other way.

Tested on: NanoLuc luciferase (engineered Oplophorus gracilirostris luciferase)
Assay: Confirmatory Nanoluciferase (NLuc) qHTS assay for identification of artifact compounds. On activity change, negative = inhibition: % of control where 0% means no effect.
Details: secreted NLuc in S16 cell medium, luminescence, 5 min; series mostly up to 39 µM; activity change, negative = inhibition: at the top concentration
In short: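 Conditioned medium from NLuc-expressing S16 cells (diluted 1:55) was incubated with compounds for 15 min at room temperature. Nano-Glo substrate (1:100) was then added, and luminescence was read after 5 min.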
Potency means the concentration at half of the fitted maximal effect.

| SMILES | activity change, negative = inhibition | Potency |
| --- | --- | --- |
| COC(=O)c1scc(-c2ccc(C)cc2)c1S(=O)(=O)Nc1cc(Cl)ccc1C | -2.44% |  |
| CN(C)c1ccc(CNC(=O)c2ccc3c(c2)N(C)C(=O)C2CCCCN32)cc1 (stereo unspecified) | -7.38% |  |
| COc1ccc(C2Nc3ccccc3C(=O)N2Cc2ccccc2)cc1Oc1ccc(NC(C)=O)cc1 (stereo unspecified) | -10.2% |  |
| Cc1ccc(S(=O)(=O)c2nnn3c2nc(NCc2ccc(F)cc2)c2sccc23)cc1C | -6.1% |  |
| CCc1cccc(NC(=O)Cn2c(=O)n3nc(-c4cccc(F)c4)nc3c3ccccc32)c1 | -14.1% |  |
| N#C/C(=C\c1ccc(-c2cc(Cl)ccc2Cl)o1)C(=O)Nc1ccccc1C(=O)O |  | 12.2 µM (active) |
| Oc1ccc(CCc2c(F)cccc2F)c2cccnc12 | -11.6% |  |
| Cc1cccn2c(=O)c3cc(C(=O)NCc4ccccc4)c(=N)n(CCOCCO)c3nc12 | -20% |  |
| Cc1ccc(-c2nnc(Nc3cccc(Br)c3)c3ccccc23)cc1S(=O)(=O)N1CCCCC1 | -0.839% |  |
| O=C(Oc1ccccc1Cl)c1cc(-c2ccc3c(c2)OCCO3)on1 |  | 1.54 µM (active) |
| CCc1cccc(C)c1NC(=O)Cn1c(=O)n(-c2ccc(C)cc2)c(=O)c2c1cnn2C | -0.148% |  |
| O=C(O)c1cc(F)c(S(=O)(=O)N2CCN(S(=O)(=O)c3ccc4c(c3)OCCO4)CC2)cc1F | -15.6% |  |
| O=C(CSc1nc(-c2ccccc2)cn1-c1ccccc1)Nc1ccccc1 | -12.3% |  |
| O=C1NC(=O)/C(=C/c2cccn2-c2ccc(P(=O)(O)O)cc2)N1 | -3.45% |  |
| Cc1ccc(NC(=O)Nc2nnc(SCC(=O)N3CCCCC3)s2)cc1 | -6.83% |  |
| COC(=O)CCC(C)C1CCC2C3CC[C@H]4CC(O)CC[C@@]4(C)C3CC(O)[C@]12C (stereo partly specified) | -8.16% |  |

| SMILES | activity change, negative = inhibition | Potency |
| --- | --- | --- |
| CCCCn1c(SCC(=O)Nc2ccc(F)cc2)nc2c(sc3ccccc32)c1=O | -15.2% |  |
| O=C1c2ccccc2C(=O)N1Cc1ccccn1 | -0.535% |  |
| CCCCCCCCCCCCCC(=O)N[C@@H](C)[C@H](O)c1ccccc1 | -1.06% |  |
| O=S1(=O)N=C(Oc2ccc(-c3ccccc3)cc2)c2ccccc21 | -1.14% |  |
| Cc1ccc(N2CC(NC(=O)C(=O)c3c[nH]c4ccccc34)CC2=O)cc1 (stereo unspecified) | -9.92% |  |
| COc1cccc2cc(C(=O)Nc3ccc(F)c(F)c3)c(=O)oc12 | -6.18% |  |
| COc1ccc(CCNC(=O)Cn2cc(C(=O)c3ccc(F)cc3)c(=O)c3ccc(C)nc32)cc1OC | -3.94% |  |
| COc1ccc(CC(=O)Nc2nc3c(s2)CCCC3)cc1 | -7.35% |  |
| COc1ccc(CNC(=O)C(=O)NCC(c2ccco2)S(=O)(=O)c2ccc(C)cc2)cc1 (stereo unspecified) | -3.51% |  |
| O=C(Nc1ccc2oc(-c3cccnc3)nc2c1)c1cc2ccccc2o1 | -7.65% [at 78.4 µM] |  |
| Cc1cc(C)cc(-n2c(SCC(=O)N3CCCCCC3)nc3c([nH]c4ccccc43)c2=O)c1 | -4.09% |  |
| Cc1ccc(NC(=O)c2ncn(-c3ccccc3)n2)c(Cl)c1 | -6.83% |  |
| O=C(Nc1ccccn1)c1sc2ccc([N+](=O)[O-])cc2c1Cl | -4.05% |  |
| C[C@H](CCC(=O)O)[C@H]1CC[C@H]2[C@@H]3CC[C@@H]4C[C@H](O)CC[C@]4(C)[C@H]3CC[C@]12C | -1.22% [at 78.4 µM] |  |
| COc1ccccc1-c1nc2cc(NC(=O)c3ccccc3Cl)ccc2o1 | -4.05% |  |
